Results filed as inconclusive are left out. Activity calls are given as the source filed them. The call rests on the fitted dose curve; in most records, active means well fitted curve in the direction sought with a large enough effect; inconclusive means small, poorly fitted or top-dose-only effect, or another doubt; inactive means no such curve, though single readings can be large; an effect the other way counts as inactive or inconclusive.
Key:
[1] = Cytotoxicity qHTS for assessment of Hepg2 cells membrane integrity screened against the NCATS CANVASS Library (AID 1347387); conditions: HepG2 LDH release (CytoTox-ONE) fluorescence, 5 h; series mostly up to 46.1 µM
Outline: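 HepG2 cells (2000/well) attached overnight at 37C, then received compounds in an 11-point series at 0.59 nM - 46 uM final for 5 hr. LDH release was detected fluorometrically (ex 560/em 590 nm) with CytoTox-ONE reagent after 10 min at room temperature.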

[2] = qHTS for Activators of p53 Stress Response Pathway screened against the NCATS CANVASS Library (AID 1347388); conditions: p53RE-bla HCT-116, beta-lactamase reporter, 16 h; series mostly up to 46.1 µM
Outline: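 p53RE-bla HCT-116 cells (4000/well) were plated 5 h at 37C, exposed to compounds for 16 h at 37C over an 11-point concentration series, then loaded with CCF4 for 2 h at room temperature; 460/530 nm emission ratio read.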

[3] = qHTS assay for small molecule disruptors of mitochondrial membrane potential screened against the NCATS CANVASS Library (AID 1347389); conditions: HepG2 mitochondrial membrane potential, m-MPI red/green ratio, 1.5 h; series mostly up to 46.1 µM; further: nearly all actives have a fitted effect of over 60% in size; further: potency means the concentration at half of the fitted maximal effect
Outline: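 HepG2 cells (2,000/well) were plated overnight at 37C, exposed to compound for 1 hr at 37C/5% CO2, then loaded with Mito-MPS dye for 30 min. Depolarization was read as a drop in red (590 nm) to green (535 nm) fluorescence ratio.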

[4] = qHTS for activators of dead-cell proteases activity screened against the NCATS CANVASS Library (AID 1347392); conditions: HepG2 cytotoxicity, dead-cell protease luminescence, 5 h; series mostly up to 46.1 µM;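 further: luminescence from protease leaking out of membrane-damaged cells cleaving impermeant substrate; rising signal means more cytotoxicity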
Outline: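 HepG2 cells (2000/well) attached 18 h at 37C, then exposed 5 h to compounds (11-point qHTS). Dead-cell protease activity read as luminescence from cell-impermeant AAF-aminoluciferin substrate after 15 min at room temperature.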

[5] = qHTS for inhibitors of ER calcium dysfunction: SERCaMP assay screened against the NCATS CANVASS Library (AID 1347393); conditions: SH-SY5Y GLuc-SERCaMP (Gaussia luciferase released on ER calcium loss) secretion, thapsigargin, luminescence; series mostly up to 76.6 µM; further: nearly all actives have a fitted effect of over 40% in size; further: potency means the concentration at half of the fitted maximal effect
Outline: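 qHTS in SH-SY5Y reporter cells: 16 h compound pretreatment, 4 h thapsigargin, then secreted Gaussia luciferase measured by luminescence.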

[6] = Vero-766 cells viability qHTS against the NCATS CANVASS Library: Counterscreen for Zika virus inhibition assay (AID 1347394); conditions: Vero 766 viability, CellTiter-Glo luminescence, 72 h; series mostly up to 46.1 µM; further: nearly all actives have a fitted effect of over 60% in size; further: potency means the concentration at half of the fitted maximal effect
Outline: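 Uninfected Vero 766 (African green monkey) cells, 1000/well, attached overnight, then exposed 72 h at 37C to compounds (11-point qHTS). Viability read by CellTiter-Glo luminescence; media-only wells served as 100% inhibition.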

[7] = Viability qHTS for inhibitors of the SERCaMP assay screened against the NCATS CANVASS Library (AID 1347400); conditions: SH-SY5Y SERCaMP cells viability, CellTiter-Glo, 48 h; series mostly up to 92.2 µM; further: nearly all actives have a fitted effect of over 70% in size; further: potency means the concentration at half of the fitted maximal effect
Outline: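 SH-SY5Y-GLuc SERCaMP MJH297-derived cells (1000 cells/well) were pre-incubated 4 h at 37C, then exposed to compounds for 48 h. Viability was read as CellTiter-Glo luminescence; bortezomib served as positive control.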

[8] = Redox Reaction Profiling qHTS: Assay Interference Panel against the NCATS CANVASS Library (AID 1347401); conditions: resazurin-DTT redox cycling, fluorescence, 15 min; series mostly up to 57.1 µM
Outline: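 Resazurin (5 uM) conversion to resorufin measured with 200 uM DTT in 50 mM HEPES pH 7.3, 50 mM NaCl. Compounds tested in 11-point qHTS series. Fluorescence (ex 525/em 598 nm) read before and after 15 min dark incubation.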

[9] = qHTS for inhibitors of Wild type Zika virus screened against the NCATS CANVASS Library (AID 1347396); conditions: Vero cells, Zika virus CPE, CellTiter-Glo, 72 h; series mostly up to 45.9 µM;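 further: ATP luminescence of surviving cells so rescue from viral cell killing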
Outline: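 Protection against wild-type Zika cytopathic effect is measured in African green monkey Vero 766 cells exposed to an 11-point compound series. Surviving cells are quantified by CellTiter Glo luminescence after 72 h.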

Measured: Potency

O=c1cc(-c2ccccc2)oc2c(O)c(O)ccc12
active: [3] 18.6 µM | [5] 38.4 µM | [6] 23.4 µM | [7] 34 µM
inactive: [1] | [2] | [4] | [8]

O=C(O)c1cc(O)c(O)c(O)c1
inactive: all assays above

Source: PubChem BioAssay (NCATS)
